Only some compounds are listed: those with a hit (about 17% of all), similar ones and a draw of the others.
ClpP mod – qHTS Assay for Activators of ClpP; purified B. subtilis ClpP, FRET peptide cleavage, 20 min; Potency, µM (titrated, usually from 57.5 µM), for the others: at the top dose activity change, negative = active; 340,000 tested, 1.9% active; active = well fitted falling curve with a large enough effect; inconclusive = small, poorly fitted or top-dose-only effect; inactive = no such curve, though single readings can be large or run the other way; also: the source files actives as falling curves though it sought activators and does not explain the sign; nearly all actives have a fitted effect of over 65% in size
Target sequence (P80244 whole entry, looked up): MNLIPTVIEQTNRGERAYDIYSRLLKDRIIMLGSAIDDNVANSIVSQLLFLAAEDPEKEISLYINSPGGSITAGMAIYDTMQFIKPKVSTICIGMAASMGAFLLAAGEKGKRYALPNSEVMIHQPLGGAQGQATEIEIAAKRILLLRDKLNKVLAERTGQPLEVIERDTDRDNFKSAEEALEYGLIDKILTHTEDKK
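Purified B. subtilis ClpP, 10 microg/mL final in Tris/HCl pH8 with KCl, BSA, glycerol and Tween-20, cleaved an Abz/nitrotyrosine-quenched decapeptide. Fluorescence (ex 320, em 430) was read at 0 and 20 min at room temperature. Delta was normalized to 5.8 microM ADEP and DMSO/no-enzyme controls.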
DT40 TDP1 CPT – growth inhibition of DT40 Tdp1-/-;hTDP1 cells with camptothecin (screen for TDP1 inhibitors); chicken DT40 Tdp1-/-;hTDP1 cells + 20 nM CPT, ATP luminescence, 48 h; Potency, µM (titrated, usually from 46.2 µM), for inactives: at the highest dose activity change, negative = growth inhibition, most hits filed as inhibitors; 420,000 tested, 12% active; also: % is scaled to controls: 0 for no effect and ±100 for the full control effect; nearly all actives have a fitted effect of over 55% in size
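Cell growth measured by CellTiter-Glo luminescence after a minimum 48 h, 37 C compound exposure with 20 nM CPT in Tdp1-knockout DT40 cells stably expressing hTDP1, seeded 400/well; qHTS titration format.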
TDP1 cell noCPT – qHTS for Inhibitors of human tyrosyl-DNA phosphodiesterase 1 (TDP1): qHTS in cells in absence of CPT | DT40 Tdp1-/- hTDP1 cells, no CPT, ATP luminescence, 48 h | Potency, µM (highest dose often 46.2 µM), without a hit: at the highest dose activity change, negative = growth inhibition, hits mostly inhibitors | 420,000 tested, 15% active | AID 686978, 2013; also: % is scaled to controls: 0 for no effect and ±100 for the full control effect; nearly all actives have a fitted effect of over 55% in size
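Growth of hTDP1-complemented DT40 Tdp1-knockout cells is measured by ATP luminescence after at least 48 hr compound exposure at 37 °C, with DMSO substituting for the 20 nM CPT used in the parallel screen.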
TDP1 block – inhibitors of human tyrosyl-DNA phosphodiesterase TDP1; Q9NUW8; recombinant TDP1, AlphaScreen DNA substrate cleavage; Potency, µM (titrated, usually from 130 µM), inactives show top-dose activity change, negative = inhibition, hits mostly inhibitors; 350,000 tested, 0.28% active; AID 485290; also: % is scaled to controls: 0 for no effect and ±100 for the full control effect; nearly all actives have a fitted effect of over 40% in size
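E. coli-derived human Tdp1, 1 nM final. Cpd preinc 15 min RT; substrate 15 nM final, 5 min RT; AS bead mix 10 ug/ml final, 10 min RT. Signal loss = tyrosine-FITC cleavage. No-enzyme wells = max signal.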
* hit, by the source's call; u = inconclusive; x = not tested or not shown; ! = not active in a repeat; [ ] = dose if it differs, or a comment. Unless noted, calls follow the shape of the dose curve; as a rule, active = well fitted curve in the direction sought with a large enough effect; inconclusive = small, poorly fitted or top-dose-only effect, or another doubt; inactive = no such curve, though single readings can be large; an effect the other way counts as inactive or inconclusive. Potency is read from the fitted curve at half-maximal effect.

SMILES	ClpP mod	DT40 TDP1 CPT	TDP1 cell noCPT	TDP1 block
CC(=O)N(CC(O)CO)c1c(I)c(C(=O)NCCO)c(I)c(C(=O)NCC(O)CO)c1I (centres undefined)	x	-6.7%	4.4%	x
COC(=O)c1ccc(CSc2nc3c(c(=O)[nH]2)CCC3)cc1	1.0%	u	20.6µM*	5.7%
COCCCNC(=O)c1sc2ncccc2c1-n1cccc1	-3.6%	-27.3%	-27.6%	3.0%
Nc1nonc1C(=O)NCCNCc1cc(Br)ccc1OCc1ccccc1F	2.7%	20.6µM*	20.6µM*	4.5%
CC(=O)OC(C(=O)c1ccccc1)c1ccccc1 (centres undefined)	x	x	x	2.5%
Cc1nc2c(C)cccc2cc1C(=O)N/N=C/c1ccc(O)cc1	-6.1%	29.1µM*	u	4.5%
COc1ccc2cc(/C(C)=N/NC(=S)Nc3cc(S(=O)(=O)N4CCOCC4)ccc3N3CCOCC3)ccc2c1	x	x	x	8.1%
COc1ccc(-c2noc(COc3ccc(Br)cc3C)n2)cc1OC	-15.1%	u	u	-10.6%
COc1ccc(CC(=O)NCC(c2cccs2)S(=O)(=O)c2ccc(Cl)cc2)cc1 (centres undefined)	-0.9%	u	u	u
Cn1nc(-c2ccccc2F)c2cc(C(=O)N3CCN(c4ccccc4F)CC3)sc21	-11.0%	4.11µM*	7.31µM*	2.3%
CC1(C(=O)NS(=O)(=O)c2ccc(Cl)cc2)CCN1C(=O)C1(c2ccc(Cl)cc2)CCC1 (centres undefined)	0.3%	20.6µM*	u	x
CCCCc1ccc(Nc2nc(CCC)cc(=O)[nH]2)cc1	-16.6%	u	16.4µM*	5.6%
Cc1ccc(NS(=O)(=O)c2ccccc2Cl)c2c1CC(C)(C)O2	3.4%	20µM*	14.1µM*	-1.9%
CCOC(=O)c1cc2c(=O)n3ccccc3nc2n(C(C)C)c1=NC(=O)c1ccncc1	28.2µM*	-14.3%	u	7.3%
Cc1ccc(S(=O)(=O)c2c(N)n(Cc3ccco3)c3nc4ccccc4nc23)cc1	14.1µM*	u	18.4µM*	0.0%
COc1ccc(O)c(CN2CCCN(c3nc(C)c4cc(C)c(C)cc4n3)CC2)c1	x	-0.7%[9.04 µM]	-14.3%	x
CCCc1nn2c(=O)cc(COC(=O)c3ccccc3NC(=O)COc3ccccc3F)nc2s1	-1.2%	u	u	3.8%
CN(C)CCNc1ccc2ncn3c4ccc(O)cc4c(=O)c1c23	-1.5%	0.0517µM*	0.0231µM*	x
COc1cc(C(C(=O)NC2CCCCC2)N(Cc2cccs2)C(=O)Cc2c[nH]c3ccccc23)cc(OC)c1OC (centres undefined)	2.1%	23.1µM*	20.6µM*	2.8%
C/C(=N\Nc1cc(C)nc(NCc2ccccc2)n1)c1cccc([N+](=O)[O-])c1	0.3%	8.2µM*	2.91µM*	9.8%
CCN(CC)S(=O)(=O)c1ccc2c(c1)N(CC(=O)N1CCN(c3cccc(Cl)c3)CC1)C(=O)CO2	1.1%	16.4µM*	u	2.8%
CN(c1cc2c(c3c1ccn3C)C1CCC2O1)C1CCCCC1 (centres undefined)	-5.9%	u	u	x
COc1ccc(NC(=O)CCCNC(=O)c2ccc(Cl)cc2)cc1S(=O)(=O)N1CCCCC1	0.3%	u	20.6µM*	x
COCCNC(=S)NNC(=O)c1cc(C2CC2)nc2ccccc12	5.3%	-2.7%	3.3%	4.9%
COc1cc(COc2ccc(S(=O)(=O)N3CCOCC3)cc2[N+](=O)[O-])ccc1OC(F)F	1.8%	18.4µM*	u	x
SMILES	ClpP mod	DT40 TDP1 CPT	TDP1 cell noCPT	TDP1 block
CCC(c1nc2ccccc2[nH]1)n1c(=O)c(-c2ccco2)nc2ccccc21 (centres undefined)	4.2%	20.6µM*	18.4µM*	x
Cc1ccc(-c2csc(NC(=O)c3c(C)noc3C)n2)cc1	-8.5%	u	9.2µM*	0.7%[56.1 µM]
CCOC(=O)c1ccc(Oc2coc3cc(O)ccc3c2=O)cc1	x	-10.8%	-7.8%	x
N#Cc1ccc(N=c2ssnc2Cl)cc1	1.5%	5.17µM*	7.31µM*	2.1%
O=C(NCCN1Cc2ccccc2OC(c2ccccc2F)C1)c1cncs1 (centres undefined)	x	-2.4%[9.04 µM]	u	x
O=C(OCc1nnc(-c2cccs2)o1)C1=NN(c2ccccc2)C(=O)CC1	-14.4%	3.3%	u	1.2%
Cn1c(=O)c(C(=O)NC2CCCCCC2)c(O)c2ccccc21	-4.1%	-5.8%	-17.3%	x
COc1ccc(-c2ccc(CO)o2)cc1N	x	u	u	1.2%
C(=Nc1ccc(/C=C/c2ccnc3ccccc23)cc1)c1ccc2c(c1)OCO2	-8.6%	u	17.8µM*	x
COC(=O)N1CCC2(CC1)CN(c1ccc(-c3ccccc3)cc1)C2	x	5.7%	-22.7%	x
CN(C)NC(=S)NC1CC2CCC1C2 (centres undefined)	1.2%	1.7%	3.7%	-5.2%
O=C1C2C(c3cccc(/C=C/c4ccccc4)c3)CC=CC2C(c2ccc3ccccc3c2)N1Cc1ccccc1 (centres undefined)	4.3%	u	16.4µM*	3.8%
NC(COCc1ccccc1)c1csc(Nc2ccccn2)n1 (centres undefined)	-4.2%	25.9µM*	u	x
O=C(CSc1ncnc2nc[nH]c12)c1ccc2ccccc2c1	-10.0%	u	11.6µM*	2.6%
CC(C)(C)S(=O)N1Cc2cc(C(=O)Nc3ccc(-c4ccccc4)cc3)nc(-c3cccc(-c4cc5ccccc5o4)c3)c2[C@@H]1CCO (some centres undefined)	-20.8%	u	u	x
O=C(Nc1nc(-c2ccccn2)cs1)c1cccc(S(=O)(=O)N2CCOCC2)c1	-3.9%	4.11µM*	2.91µM*	-0.5%
CCOC(=O)c1cc(-c2cccnc2)nn1-c1ccccc1C	-0.4%	u	u	3.6%
COc1ccc(C(=O)NC(=S)N2CCN(c3ccccc3O)CC2)cc1	-0.7%	u	u	2.9%
O=C(NCc1ccc(Cl)cc1)C(=O)c1c[nH]c2ccccc12	3.7%	u	4.4%	2.6%
CC(Oc1cc(F)ccc1[N+](=O)[O-])C(=O)N(C)CC(=O)Nc1ccccc1C(F)(F)F (centres undefined)	x	-14.2%	-27.7%	8.1%
Cc1ccccc1NC(=O)CSc1ncc2c(n1)-c1ccccc1N(C)S2(=O)=O	4.1%	u	-25.9%	-5.3%
Nc1cc(S(=O)(=O)N2CCCCC2)ccc1N1CCCCC1	-5.0%	u	u	1.9%
COc1ccc(CN2C(=O)CSCC2(C)C(=O)NC(C)C)cc1 (centres undefined)	-1.0%	4.5%	-6.9%	x
COc1cccc(N2CCN(C(=O)c3cccc(S(=O)(=O)N4CCCC4)c3)CC2)c1	-0.2%	-2.0%	u	x
